Laboratory results published in PubChem BioAssay (NCATS).
Inconclusive results are not listed. Active and inactive are the calls of the source. Calls follow the shape of the dose curve; as a rule, active = well fitted curve in the direction sought with a large enough effect; inconclusive = small, poorly fitted or top-dose-only effect, or another doubt; inactive = no such curve, though single readings can be large; an effect the other way counts as inactive or inconclusive.

Columns and labels:
[1] = qHTS of pediatric cancer cell lines to identify multiple opportunities for drug repurposing: Primary screen for TC32 cells (AID 1347089); also: nearly all actives have a fitted effect of over 60% in size
Outline: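 Luminescent CellTiter-Glo read-out of metabolically active TC32 cells after 48 h compound exposure. Primary: MIPE 11-point, 0.78 nM–46 µM; NPC 8-point, 0.59 nM–46 µM. Confirmatory: 11-point dilutions.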

[2] = qHTS of pediatric cancer cell lines to identify multiple opportunities for drug repurposing: Primary screen for DAOY cells (AID 1347090); also: nearly all actives have a fitted effect of over 55% in size
Outline: (§1)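 Cell viability, CellTiter-Glo luminescence; 500-1,000 cells/well, 8- or 11-point titration, 48 h compound exposure at 37 degrees C, 5% CO2. Controls: DMSO neutral, bortezomib 2.3 µM final as positive.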

[3] = qHTS of pediatric cancer cell lines to identify multiple opportunities for drug repurposing: Primary screen for SJ-GBM2 cells (AID 1347091)
Outline: as §1

[4] = qHTS of pediatric cancer cell lines to identify multiple opportunities for drug repurposing: Primary screen for A673 cells (AID 1347092); also: nearly all actives have a fitted effect of over 45% in size
Outline: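 A673 cells (500-1,000 cells/well in growth media) were pre-incubated 5 h at 37 degrees C, then exposed to compounds for 48 h. Viability was read as CellTiter-Glo luminescence; concentration-response curves came directly from the primary screen.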

[5] = qHTS of pediatric cancer cell lines to identify multiple opportunities for drug repurposing: Primary screen for SK-N-MC cells (AID 1347093)
Outline: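 Metabolically active cells were quantified by ATP-dependent luminescence (CellTiter-Glo, 15 min at room temperature) following 48 h treatment. Cells had been plated at 500-1,000 per well and settled for 5 h beforehand.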

[6] = qHTS of pediatric cancer cell lines to identify multiple opportunities for drug repurposing: Primary screen for NB-EBc1 cells (AID 1347095)
Outline: (§2)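 Following a 5-hour attachment period, cells at 500-1,000/well received compounds and were cultured for 48 hours. CellTiter-Glo was added and luminescence read to estimate viable, metabolically active cells.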

[7] = qHTS of pediatric cancer cell lines to identify multiple opportunities for drug repurposing: Primary screen for U-2 OS cells (AID 1347096); also: nearly all actives have a fitted effect of over 50% in size
Outline: (§3)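 Cells (500-1,000/well) rested 5 h, then received compounds for 48 h; metabolically active cells were measured by CellTiter-Glo luminescence. Final concentrations spanned up to 46 µM (MIPE, 11-point) or 0.59 nM-46 µM (NPC, 8-point) in primary screens, 11-point in follow-ups.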

[8] = qHTS of pediatric cancer cell lines to identify multiple opportunities for drug repurposing: Primary screen for SK-N-SH cells (AID 1347098); also: nearly all actives have a fitted effect of over 65% in size
Outline: as §3

[9] = qHTS of pediatric cancer cell lines to identify multiple opportunities for drug repurposing: Primary screen for Rh18 cells (AID 1347102); also: nearly all actives have a fitted effect of over 65% in size
Outline: as §3

[10] = qHTS of pediatric cancer cell lines to identify multiple opportunities for drug repurposing: Primary screen for RD cells (AID 1347104); also: nearly all actives have a fitted effect of over 55% in size
Outline: as §2

[11] = qHTS of pediatric cancer cell lines to identify multiple opportunities for drug repurposing: Primary screen for MG 63 (6-TG R) cells (AID 1347105); also: nearly all actives have a fitted effect of over 50% in size
Outline: as §2

[12] = qHTS of pediatric cancer cell lines to identify multiple opportunities for drug repurposing: Primary screen for Saos-2 cells (AID 1347097); also: nearly all actives have a fitted effect of over 40% in size
Outline: as §2

[13] = qHTS of pediatric cancer cell lines to identify multiple opportunities for drug repurposing: Primary screen for NB1643 cells (AID 1347099); also: nearly all actives have a fitted effect of over 50% in size
Outline: as §2

[14] = qHTS of pediatric cancer cell lines to identify multiple opportunities for drug repurposing: Primary screen for LAN-5 cells (AID 1347100)
Outline: as §3

[15] = qHTS of pediatric cancer cell lines to identify multiple opportunities for drug repurposing: Primary screen for OHS-50 cells (AID 1347103); also: nearly all actives have a fitted effect of over 40% in size
Outline: as §3

[16] = qHTS of pediatric cancer cell lines to identify multiple opportunities for drug repurposing: Primary screen for BT-37 cells (AID 1347094)
Outline: as §2

[17] = qHTS of pediatric cancer cell lines to identify multiple opportunities for drug repurposing: Primary screen for BT-12 cells (AID 1347101); also: nearly all actives have a fitted effect of over 25% in size
Outline: as §3

[18] = qHTS of pediatric cancer cell lines to identify multiple opportunities for drug repurposing: Primary screen for control Hh wild type fibroblast cells (AID 1347106); also: nearly all actives have a fitted effect of over 55% in size
Outline: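 Cells (500-1,000/well) in growth media were settled 5 h at 37 degrees C, then given compounds for 48 h. Viability was read as CellTiter-Glo luminescence. Primary runs used MIPE at 11 points (0.78 nM-46 µM) and NPC at 8 points (0.59 nM-46 µM); follow-ups used 11 points.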
Potency is read from the fitted curve at half-maximal effect.

| SMILES | Potency [1] | Potency [2] | Potency [3] | Potency [4] | Potency [5] | Potency [6] | Potency [7] | Potency [8] | Potency [9] | Potency [10] | Potency [11] | Potency [12] | Potency [13] | Potency [14] | Potency [15] | Potency [16] | Potency [17] | Potency [18] |
| --- | --- | --- | --- | --- | --- | --- | --- | --- | --- | --- | --- | --- | --- | --- | --- | --- | --- | --- |
| O=C(O)CCCc1c[nH]c2ccccc12 | inactive | inactive | inactive | inactive | inactive | 18700 nM (active) | inactive | inactive | inactive | inactive | inactive |  |  |  |  |  |  |  |
| CC(C)c1cc(C(=O)N2Cc3ccc(CN4CCN(C)CC4)cc3C2)c(O)cc1O | 1040 nM (active) | 935 nM (active) | 372 nM (active) | 296 nM (active) | 332 nM (active) | 132 nM (active) |  | 482 nM (active) | 526 nM (active) |  |  | 935 nM (active) | 187 nM (active) | 209 nM (active) | 769 nM (active) |  |  |  |
| COc1cc2c(Oc3ccc(NC(=O)C4(C(=O)Nc5ccc(F)cc5)CC4)cc3F)ccnc2cc1OCCCN1CCOCC1 | 5870 nM (active) | 18700 nM (active) | 11.8 nM (active) | 2350 nM (active) | 743 nM (active) | 4180 nM (active) | 14800 nM (active) | 2410 nM (active) | 4690 nM (active) | 8330 nM (active) | 4690 nM (active) |  | 6620 nM (active) | 372 nM (active) |  | 27300 nM (active) | 19300 nM (active) | 26400 nM (active) |
| Nc1ncnc2c1c(-c1cccc(OCc3ccccc3)c1)cn2C1CC(CN2CCCC2)C1 (configuration not stated) | 6580 nM (active) | inactive | 20900 nM (active) | 18700 nM (active) | 662 nM (active) | 4690 nM (active) |  | 21500 nM (active) | 18700 nM (active) | 5260 nM (active) | 18700 nM (active) | 743 nM (active) | 4180 nM (active) | 1320 nM (active) | 432 nM (active) |  | 27300 nM (active) |  |
| Cc1c(CN2CCN(S(C)(=O)=O)CC2)sc2c(N3CCOCC3)nc(-c3cnc(N)nc3)nc12 | 294 nM (active) | 118 nM (active) | 46.9 nM (active) | 187 nM (active) | 4.7 nM (active) | 33.2 nM (active) |  | 1920 nM (active) | 105 nM (active) |  | 37.2 nM (active) | 332 nM (active) |  | 26.4 nM (active) | 9.7 nM (active) | 193 nM (active) |  |  |
| CCOc1ccccc1OCCNC(C)Cc1ccc(OC)c(S(N)(=O)=O)c1 (configuration not stated) | inactive | inactive | inactive | inactive | inactive | inactive | inactive | inactive | inactive | inactive | inactive |  | inactive | inactive |  | inactive | inactive |  |
